Assay outcomes deposited in PubChem BioAssay by National Center for Advancing Translational Sciences (NCATS).
D1 potentiator = enhances dopamine response at the human D1 receptor | P21728 | HEK293 TREx D1 cells, calcium flux, dopamine EC20 potentiation | potentiation, % at 10 µM | actives 0.036% (n = 360,000); in the data active = potentiation above about 30%; also: 0% is about no effect
Target sequence (P21728 whole entry, looked up): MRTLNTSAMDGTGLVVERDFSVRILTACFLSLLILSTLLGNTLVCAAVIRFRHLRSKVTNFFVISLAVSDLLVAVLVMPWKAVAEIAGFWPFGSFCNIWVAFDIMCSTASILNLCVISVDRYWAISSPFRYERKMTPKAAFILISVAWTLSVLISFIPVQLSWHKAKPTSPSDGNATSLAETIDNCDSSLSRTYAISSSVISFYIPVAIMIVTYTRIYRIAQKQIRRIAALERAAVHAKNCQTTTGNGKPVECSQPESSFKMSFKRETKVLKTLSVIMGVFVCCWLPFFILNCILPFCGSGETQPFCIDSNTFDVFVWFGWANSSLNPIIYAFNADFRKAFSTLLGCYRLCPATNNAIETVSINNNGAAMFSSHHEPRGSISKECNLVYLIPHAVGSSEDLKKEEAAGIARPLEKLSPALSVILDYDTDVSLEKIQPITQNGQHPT
BCR signal inh = blocks chronic active B-cell receptor signaling | ABC-DLBCL IkBa-CBG/CBR reporter, luminescence ratio, 4 h | Potency, µM (highest dose often 46.1 µM), for inactives: at the highest dose activity change, negative = inhibition, hits mostly inhibitors | actives 0.05% (n = 340,000); active = well fitted inhibition curve with a large enough effect in the signal ratio, with a control signal flat, not every such curve was filed as active; inconclusive = small, poorly fitted or top-dose-only effect, or effect the other way, or a change in a side signal; the % refers to the signal ratio;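 also: potency is read from the fitted curve at half-maximal effect; plate controls were basal doxycycline-induced cells for no effect and cells given 10 µM MG132 for full effect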
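Cell line TMD8 (human ABC DLBCL), stably expressing tet-inducible CBG68-IkBa fusion and CBR; IMDM/0.5% FBS; cpd up to 46 uM; dox induction, 4 h, 37C/5% CO2; dual luminescence; green/red ratio; MG132 control.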
D1 ag = agonists of human D1 dopamine receptor; activation, % at 2 µM; actives 1% (n = 360,000); HEK293 T-REx D1 cells, calcium flux, agonist mode; P21728; AID 504660; in the data active = activation above about 30%; also: 0% is about no effect
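Agonism was scored from calcium flux recorded over 180 s (1 read/s) after pintool compound addition, following a 10-cycle baseline. Cells were inducible force-coupled HEK293 TREx D1, plated overnight at 30 C and loaded with no-wash calcium dye.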
D3 antag = D3 dopamine receptor (human) antagonism | P35462 | D3R cells, DiscoveRx beta-arrestin luminescence, antagonist mode; stronger effect = lower value | max response, negative = inhibition, % | actives 2.5% (n = 360,000); in the data active = max response below about -50%; inconclusive = no clear call, values can overlap the other calls; also: % is scaled to controls: 0 for no effect and ±100 for the full control effect
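Cells expressing the human receptor were seeded at 1500 cells/well, incubated overnight at 37 degrees C in 5% CO2, then exposed to library compounds with dopamine controls for 90 minutes at 37 degrees C before luminescent detection.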
D1 antag = human D1 dopamine receptor antagonism. P21728. HEK293 TREx D1 cells, calcium flux, dopamine EC80; stronger effect = lower value. activity change, negative = inhibition, % at 10 µM. actives 3.2% (n = 360,000); in the data active = activity change below about -30%; also: % is scaled to controls: 0 for no effect and ±100 for the full control effect
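Inducible Hek293 Trex D1 cells (tetracycline, overnight, 30 C). Calcium dye 30–90 min RT. Antagonist mode: EC80 dopamine added after 180 s compound read.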
DRD3 agonist = agonists of human D3 dopamine receptor; P35462; D3R DiscoveRx beta-arrestin cells, luminescence, 90 min; max activation, %; actives 0.58% (n = 410,000); in the data active = max activation above about 30%; also: 0% is about no effect
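Agonist mode: compounds and dopamine controls were applied to plated cells for 90 min at 37 degrees C after an overnight attachment at 1500 cells/well. Luminescent read-out followed 30 - 60 minutes at room temperature with DiscoveRx detection reagent.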
The depositor's hits bear a star; ? = inconclusive; . = not tested or not shown. A selection: hits, their analogues and other compounds. The true share with any hit is near 6%.

SMILES	D1 potentiator	BCR signal inh	D1 ag	D3 antag	D1 antag	DRD3 agonist
Cc1c(O)ccc2cc(S(=O)(=O)c3ccccc3)c(=O)oc12	1	4%	32*	55	-2	10
CCc1ccc(OC(=O)CSc2nnc(-c3ccc(OC)c(OC)c3)o2)cc1	-2	.	-2	.	-2	4
COc1ccc(OCCCN2CCCC(C)C2)cc1 (stereo unspecified)	-14	3%	4	-60*	3	-15
O=C(/C=C/c1ccco1)Nc1ccc(Cl)c(-c2nc3cc(Cl)ccc3o2)c1	-2	.	7	.	-18	-13
Cc1cc(N2CCN(C)CC2)ccc1NC(=O)c1cccc(S(=O)(=O)N2CCc3ccccc3C2)c1	-12	?	16	0	-87*	3
COC1=CC(=O)OC(c2cccc([N+](=O)[O-])c2)C1 (stereo unspecified)	.	.	.	3	.	-1
CCN1C(=O)/C(=C2/C=CC=CN2C)SC1=S	-1	16%	2	-14	-33*	-9
Cc1nnc(NC2CCCCC2)[nH]c1=O	-2	10%	3	19	-3	-1
COc1ccc(-n2nc3cc(C)c(NC(=O)CC(C)C)cc3n2)cc1	-8	0%	3	.	0	.
CCCCNC(=O)/C=C/c1ccc(OC)c(Br)c1	-12	?	0	-21	-30*	-6
COCCCN1C(=O)C(CC(=O)NCc2ccco2)CC(C(=O)N(C)C)=C1C (stereo unspecified)	.	.	.	20	.	3
COc1ccccc1/C=C/c1ccc2cccc(O)c2n1	4	?	3	-12	0	-17
Cc1ccccc1NC(=O)c1cc(S(=O)(=O)c2ccccc2)ccc1Cl	-15	0%	0	-52*	-20	-8
Fc1ccc(CN2CCCCCCC2)cc1	0	?	0	-26	8	0
Cc1cccc(N2CCN(C(=O)c3c(-c4ccccc4)noc3C)CC2)c1C	5	-20%	0	-17	8	-6
CC(C)OC(=O)CSc1nc2ncc(Cl)cc2[nH]1	-5	15%	2	9	-30*	-12
Cc1nc2nc(C)c(CCC(=O)NC(C)c3ccc4c(c3)OCCO4)c(C)n2n1 (stereo unspecified)	-8	-4%	6	-9	-48*	2
C#C[C@]1(O)CCC2C3CCC4=CC(=O)CC[C@@H]4C3CC[C@@]21C (stereo partly specified)	-3	?	3	10	-14	-6
Cc1nc2c(o1)C(=O)c1ccccc1C2=Nc1ccccc1	.	.	.	?	.	-3
C=C1C(CCl)(CCl)C2(Cl)C(Cl)C(Cl)C1(Cl)C2(Cl)Cl (stereo unspecified)	.	.	.	.	.	3
c1ccc(CNc2nc(NCc3ccccc3)c3ccccc3n2)cc1	3	?	38*	-11	-35*	-5
CCCN1C2CCCC1CC(NC(=O)c1ccc(OC)cc1)C2 (stereo unspecified)	-9	3%	3	-2	-12	0
O=C(CN1CCCCCC1)Nc1cccc(Br)c1	-4	0%	1	0	14	-7
O=C(Oc1ccc(NC2=C(Cl)C(=O)c3ccccc3C2=O)cc1)c1ccc([N+](=O)[O-])cc1	-5	14%	-1	-2	5	-2
Cc1ccc(OCC(=O)Nc2sc3c(c2C(N)=O)CCCC3)c(C(C)(C)C)c1	0	.	-1	.	-39*	2
SMILES	D1 potentiator	BCR signal inh	D1 ag	D3 antag	D1 antag	DRD3 agonist
Cc1cccc(/C=N/NC(=O)c2ccc(NC(=O)c3ccc(F)cc3)cc2)n1	-8	-10%	-3	-3	-51*	2
Cc1ccc(NC(=O)c2ccc(Br)o2)c([N+](=O)[O-])c1	.	.	.	-14	.	1
N=C(N)SCc1ccc(Cl)cc1Cl	2	?	34*	-18	6	1
CC(C)(C)NCC(O)c1ccc(O)c(CO)n1 (stereo unspecified)	.	.	.	.	.	-5
CCn1c(=O)cc(SCC(=O)NCCCN2CCC(C)CC2)c2ccccc21	0	?	2	19	9	-15
COc1ccc(C(CNC(=O)c2cc3c(s2)CCC(C)C3)N2CCCC2)cc1 (stereo unspecified)	1	-12%	4	-105*	18	-24
Cc1c(CCNC=O)cc(C)c2c3c(oc12)CCCC3	.	.	.	0	.	6
CCC(c1nnnn1-c1ccc2c(c1)OCCO2)N1CCN(C(=O)C2CCCO2)CC1 (stereo unspecified)	.	.	.	40	.	2
O=C(O)c1cc(=O)cc(C(=O)O)[nH]1	-3	13%	2	-82*	5	-17
CC(C)C(=O)OCC(=O)[C@@]12O[C@H](C3CCCCC3)O[C@@H]1C[C@H]1[C@@H]3CCC4=CC(=O)C=C[C@]4(C)[C@H]3[C@@H](O)C[C@@]12C	.	.	.	.	.	6
CC(C)(C)NC(=O)CN(C(=O)CCC(=O)Nc1nccs1)c1ccccc1F	.	.	.	11	.	-1
CC(=O)OCc1cc(=O)n2nc(C3CCCCC3)sc2n1	-3	.	2	.	-6	-1
COc1ccccc1N=C1NC(=O)/C(=C/c2ccc(N(C)C)cc2)S1	-7	?	108*	-95*	-22	-13
COc1ccc(CCC(C)NCc2ccc(F)cc2)cc1 (stereo unspecified)	-4	3%	12	-24	-9	-7
Cc1cccc(N2CCN(C(=O)CCn3c(=O)c4cccn4c4cccnc43)CC2)c1C	-5	.	0	.	1	-9
COc1ccc(C(=O)NC2CC2)cc1OC1CCN(Cc2ccccc2)CC1	-17	0%	3	-5	-23	-2
COc1ccc(CN(C)C(=O)c2ccc(Cl)c(S(=O)(=O)NCc3cccnc3)c2)cc1F	-4	-1%	1	2	-47*	0
CCc1cccc(C)c1NC(=O)c1cc(S(=O)(=O)NCc2ccccc2Cl)ccc1F	10	0%	11	.	90	-23
CCCOC(=O)c1ccc(NC(=O)c2cc(=O)[nH]c3ccccc23)cc1	-2	?	5	-14	-33*	-1
COc1ccc(OCC(O)CNC(=O)Nc2ccc(F)cc2)cc1 (stereo unspecified)	-13	0%	1	10	-38*	8
